± gives the standard deviation of the averaged measurements.
What was measured:
[1] = tested on: CLZ3 (HCA2 human fibroblast dual HR-NHEJ reporter); assay: NHEJ repair efficiency (GFP+ cells) relative to control (log10 fold); higher = more non-homologous end joining; details: 5 µM; doxycycline 0.5 ug/mL
[2] = tested on: CLZ3 (HCA2 human fibroblast dual HR-NHEJ reporter); assay: HR repair efficiency (tdTomato+ cells) relative to control (log10 fold); higher = more homologous recombination; details: 5 µM; doxycycline 0.5 ug/mL
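Throughout, for HR repair efficiency (tdTomato+ cells) relative to control: compound given one day before doxycycline, which switches on I-SceI endonuclease expression to create double-strand breaks within the integrated reporter.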
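Throughout, for NHEJ repair efficiency (GFP+ cells) relative to control: compound given one day ahead of doxycycline, which switches on I-SceI endonuclease to cut the chromosomally integrated reporter and create DSBs.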

O=C1C[C@@H]2OCC=C3CN4CC[C@]56c7ccccc7N1[C@H]5[C@H]2[C@H]3C[C@H]46 [Strychnine]
NHEJ repair efficiency (log10) [1]: 0.104
HR repair efficiency (log10) [2]: -0.0183

O=c1ccc2cc3ccoc3c(O)c2o1 [Xanthotoxol]
NHEJ repair efficiency (log10) [1]: 0.0631
HR repair efficiency (log10) [2]: -0.0752

COC(=O)C1=CCCN(C)C1 [Arecoline]
NHEJ repair efficiency (log10) [1]: 0.0763
HR repair efficiency (log10) [2]: 0.183

CCN1C[C@]2(OC(=O)c3ccccc3NC(C)=O)CC[C@H](OC)[C@@]34[C@@H]2C[C@@H]([C@@H]13)[C@@]1(O)C[C@H](OC)[C@H]2C[C@@H]4[C@]1(O)[C@H]2OC [Lappaconitine]
NHEJ repair efficiency (log10) [1]: 0.147
HR repair efficiency (log10) [2]: 0.0273

C=C1[C@H]2C[C@@]3([C@@H]1O)[C@@H](CC2=O)[C@]12[C@@H]4C[C@H]3[C@H]1N(CC)C[C@]4(C)CC[C@@H]2O [Songorine]
NHEJ repair efficiency (log10) [1]: -0.0383
HR repair efficiency (log10) [2]: 0.115

O=C1C=CC(=O)c2c(O)cccc21 [Juglone]
NHEJ repair efficiency (log10) [1]: 0.0328
HR repair efficiency (log10) [2]: -0.281

CC(C)c1cc2c(c(O)c1O)[C@@]1(C(=O)O)CCCC(C)(C)[C@@H]1CC2 [Carnosic acid]
NHEJ repair efficiency (log10) [1]: 0.106
HR repair efficiency (log10) [2]: 0.167

CC(C)c1ccc2c(c1O)CC[C@H]1C3=C(CC[C@]21C)C(=O)OC3 [Triptophenolide]
NHEJ repair efficiency (log10) [1]: -0.142 ± 0.096
HR repair efficiency (log10) [2]: -0.108 ± 0.2
